Measured values as given in ChEMBL document CHEMBL3988442, “University of Dundee, Small-Polar-MMV Screening Library” (2021).
The campaign covered roughly 69,000 compounds. About 420 (0.61%) showed an effect of 50% or more. The list comes from a sample in which strong results are over-represented; it also holds similar structures and randomly drawn compounds.

The molecules below were run against T1, Histidine--tRNA ligase (Leishmania infantum) (UniProt A4I591) (assay: Leishmania infantum Histidine tRNA synthetase (LdHisRS)). Conditions: 30 µM.
T1 sequence (whole entry): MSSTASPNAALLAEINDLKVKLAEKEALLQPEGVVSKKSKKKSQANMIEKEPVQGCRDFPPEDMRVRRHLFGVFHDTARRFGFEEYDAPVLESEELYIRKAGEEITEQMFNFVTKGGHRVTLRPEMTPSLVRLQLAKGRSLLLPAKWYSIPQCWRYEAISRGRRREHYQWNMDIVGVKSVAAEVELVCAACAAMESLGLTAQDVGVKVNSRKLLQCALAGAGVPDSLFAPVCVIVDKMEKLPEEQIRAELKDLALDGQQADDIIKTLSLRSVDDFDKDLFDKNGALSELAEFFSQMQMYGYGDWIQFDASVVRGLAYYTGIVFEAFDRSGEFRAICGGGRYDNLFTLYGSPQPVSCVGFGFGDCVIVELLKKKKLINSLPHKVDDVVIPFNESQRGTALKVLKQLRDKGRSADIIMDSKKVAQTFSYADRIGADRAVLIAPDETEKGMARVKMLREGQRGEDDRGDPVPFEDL
Format: functional
Set-up: scale not given: in the data most compounds retested in dose-response had high values

Structure (SMILES) | Percent Effect [%]
Cn1nc2c(cc1=O)CN(CC(=O)Nc1nccs1)CC2 | 48.2
CC(C)C(=O)N1CC[C@H]2N(C)CC[C@@]2(C(=O)Nc2ccccc2)CC1 | 2.7
Cc1nccn1CCCn1cncc1-c1ccc2c(c1)CCC(C)N2C (stereo not drawn) | 83.2
O=C(c1ccncc1)N1C[C@@H]2CC[C@H](C1)N(C(=O)N1CCOCC1)C2 | 12.6
O=C1C[C@H]2[C@@H](CCN2C(=O)Cc2ccccc2)N1Cc1cccnc1 | 9.62
CCc1ccccc1OCCN1CC[C@@]2(O)CCNC[C@H]2C1 | 15.8
Cc1ccoc1C(=O)N1CC[C@H]2[C@@H]1CCC(=O)N2c1cccnc1 | 23
COCCOCCNc1cncc(Br)c1 | 45.5
COc1ccc(CC(=O)N2CC[C@@H]3[C@H](CC2)N(C)CCS3(=O)=O)cc1 | 17.1
Cn1ccnc1CC1CCCN(C(=O)Nc2cccn(C)c2=O)C1 (stereo not drawn) | 17.3
CC(C)CNC(=O)[C@H]1C[C@@H]2CN(C(=O)NCC3CCCCC3)C[C@H]1O2 | 17.2
Nc1cc(-c2nccnc2N2CCCC2)c2cc[nH]c2n1 | 20.2
Cc1nc(COC[C@]23COC[C@H]2CN(Cc2ccoc2)C3)cs1 | 22.6
Cc1nnc(NC(=O)NCc2ccc(N3CCNC(=O)C3)cc2)s1 | 39.8
NC[C@H]1CC[C@H](C(NC(=O)c2ccccc2)c2ccccn2)CC1 (stereo partly drawn) | 22.9
Cc1nc(-c2cc(F)c3c(c2)CC(CN)O3)c[nH]1 (stereo not drawn) | 26.2
NC(=O)CS(=O)(=O)Cc1csc(-c2ccccc2)n1 | 53
Cn1nc2c(cc1=O)CN(Cc1nc(C3CC3)no1)CC2 | 102
Cc1noc(C(C)Nc2ccc3oc(C)nc3c2)n1 (stereo not drawn) | 106
CS(=O)(=O)N1CCO[C@@H]2CN(C(=O)N3CCOCC3)CC[C@@H]2C1 | 4.5
O=C(N[C@@H]1CN(c2ncccn2)C[C@@H]2CCCO[C@@H]21)c1ccnnc1 | 22.9
Cn1cc(NS(=O)(=O)c2ccc(F)c(F)c2)ccc1=O | 47.3
CC(C)CN1C[C@H]2CCN(C(=O)C3CCCO3)CC[C@H]2S1(=O)=O (stereo partly drawn) | 13.8

Structure (SMILES) | Percent Effect [%]
Cc1nn(CCC#N)c(C)c1[C@@H]1C=C[C@@H](NCc2cccc(Cl)c2)C1 | 50
O=C1[C@@H]2CCN(Cc3ccoc3)C[C@@H]2OCCN1Cc1cccnc1 | 15.3
O=S(=O)(c1cccnc1)N1C[C@@H]2CC[C@H](C1)N(Cc1ccccn1)C2 | 7.53
Cn1cc(C(=O)N2CC[C@@H]3[C@@H]2CCN3c2ccccn2)cn1 | 16
CCCn1cc(Cl)c(C(=O)N2C[C@H]3C[C@H](OC)C[C@H]3C2)n1 | 8.63
Cc1ccc(C)n1-c1ccc(C(=O)NCCNc2ncccn2)cc1 | 53
COc1cc(CCC(C)O)c(OC)c2c1OCO2 (stereo not drawn) | 0
COc1ccccc1N1CCN(c2nc(N)nc3[nH]cnc23)CC1 | 21.7
COc1ccc(-c2nc(CN3CCc4c(ncn4C)C3)cs2)cc1 | 57.5
OC1CCN(Cc2c(-c3ccco3)[nH]c3ncccc23)CC1 | 30.4
CCN1C[C@H]2CCN(C(=O)Cc3cccc(OC)c3)CC[C@H]2S1(=O)=O | 19.2
O=c1[nH]c2cc3c(cc2cc1CN1CCCC1c1ccccn1)OCO3 (stereo not drawn) | 14.5
CCSc1ccc(NC(=O)N2CCCC2c2ccncc2)cn1 (stereo not drawn) | 1.65
CCN1C[C@H]2[C@@H](C1)N(S(=O)(=O)c1ccccc1)CC[C@H]2OC | 24
Cc1csc(N2CCN(C(=O)Cc3ccc(C)s3)CC2)n1 | 35.7
Clc1cc(NCc2nccs2)nc2[nH]ccc12 | 22.9
CC(C)(C)c1nc2cc(NC(=O)Cn3ccc(=O)[nH]c3=O)ccc2o1 | 14
CCc1cc(N[C@@H]2C[C@H]3CC[C@@H]2C3)n2nccc2n1 | 25.7
Cc1noc(C)c1CN1CC[C@H]2OCC[C@@H](C(=O)N3CCCO3)[C@H]2C1 | 20
Cn1cc(Br)cc(NC(=O)CC(C)(C)C)c1=O | 95
O=C(N[C@@H]1CN(c2ncccn2)C[C@@H]2CCCO[C@@H]21)c1cccnc1 | 2.86
O=C1CC(c2cccc(Cl)c2)c2snc(C(=O)O)c2N1 (stereo not drawn) | 1.72
c1cncc(-c2ccc3c(c2)C2(CCNCC2)CC3)c1 | -17.2

Structure (SMILES) | Percent Effect [%]
CC(NC(=O)N1CCC(c2ccccc2)CC1)c1nncn1C (stereo not drawn) | 13.8
c1cc(-c2ccc3c(c2)CCC32CCNCC2)ccn1 | 53.5
O=C1[C@@H]2CCN(Cc3ccoc3)C[C@@H]2OCCN1c1ccccc1 | 9.49
CCCC(=O)N(CCN1CCOCC1)c1nc2c(OC)ccc(C)c2s1 | -3.48
Cn1cc(C(=O)N[C@H]2CN(Cc3nccs3)[C@@H]3CCCO[C@H]23)cn1 | 28.6
O=C1CC(c2ccc(C(=O)O)cc2)c2ncn(-c3ccccc3Cl)c2N1 (stereo not drawn) | 45
Cn1cccc1C(=O)N[C@@H]1CN(Cc2cccs2)[C@@H]2COC[C@@H]21 | 5.71
CC(C)=CCN1CCN(Cc2nccn2C)[C@H]2CS(=O)(=O)C[C@H]21 | 11.2
CCC(C)CNc1ccc2oc(COC)nc2c1 (stereo not drawn) | 94.2
CCNc1cc(N2CCN(C(=O)c3ccc(OC)cc3)CC2)nc(C)n1 | 2.4
O=C([C@H]1C[C@H]2OCC[C@H]2N(Cc2ccco2)C1)N1CCCO1 | 22.2
COc1ccccc1C1(CNCc2ccc(C#N)cc2)CCOCC1 | 60.4
CCCn1nc2c(cc1=O)CN(c1ncnc3ccsc13)CC2 | 83.8
COc1ccccc1C(C)(C)NCc1ccc(C)o1 | 2.86
CCOc1cccc(C(=O)N2C[C@H]3CC[C@@H]2CN(C(=O)C2CCC2)C3)c1 | 4
Cc1noc(C)c1C(=O)N1C[C@H]2CCC[C@@]2(COc2ccccn2)C1 | 17.6
Cc1nc(-c2ccc(CC(=O)N3CCNC(=O)C3)cc2)cs1 | -9.09
CN1CC[C@@H]2[C@@H](CO[C@H]2CNC(=O)c2nccn2C)C1 | 16
O[C@@H]1C[C@@](CNCc2ccccn2)(COc2cccnc2)C[C@@H]1O | 12.2
Cn1cc(-c2c(C#N)c(N)nc3c2CCc2[nH]ccc2-3)cc1C#N | 68.4
Cc1nnc([C@]23COC[C@H]2CN(Cc2cnn(C)c2)C3)o1 | 27.4
CCC1=NOC(CNCc2cnc(-c3ccccc3C)s2)C1 (stereo not drawn) | 61.7
O[C@]1(c2ccccn2)CC[C@@H]2CN(Cc3cccc4ncccc34)C[C@@H]21 | 27.8

Structure (SMILES) | Percent Effect [%]
Clc1cc(NCc2ncc[nH]2)nc2[nH]ccc12 | 10.8
CC(C)(C)NC[C@@H]1CCC[C@@H]2CN(Cc3csnn3)C[C@@H]21 | 17.1
CN(Cc1nccs1)c1nccc(N2CCN[C@H]3CS(=O)(=O)C[C@H]32)n1 | 14.5
Cc1cc(C)n(CC(=O)N2C[C@@H]3CC[C@H](C2)N(CC2CCC2)C3)c(=O)n1 | 57.1
Fc1ccc(OCc2noc(CN3CCc4cncnc4C3)n2)cc1 | 61.6
O=S(=O)(c1cccnc1)N1C[C@@H]2COC[C@]2(COCC2CC2)C1 | 1.75
CC(=O)N1CCCC1c1cccc(Cc2ccccc2F)n1 (stereo not drawn) | 0
CCC[C@@H]1CN(C(=O)c2cc3ccccc3cc2O)C[C@H]1N(C)C | 77.1
CCN1CCc2cc(-c3cncn3CCNC3CCS(=O)(=O)C3)ccc21 (stereo not drawn) | 29.6
Cn1cc(C(=O)N2C[C@@H]3CN(S(C)(=O)=O)CCO[C@@H]3C2)cn1 | 7.55
COc1ccc2c(c1)CC(NCc1cccc(CO)c1)CC2 (stereo not drawn) | 15.4
COc1nccnc1-c1cc(NC2CCNCC2)nc2[nH]ccc12 | 55.3
Cc1cccc(CN2C(=O)CO[C@@H]3CN(CCO)C[C@H]32)c1 | 15.4
Cn1cccc(NC(=O)COc2ccc(Cl)cc2)c1=O | 34.5
Cc1nc(CO[C@H]2CN(C(=O)c3cnoc3C)[C@@H]3COC[C@H]23)cs1 | 10
O=C(c1ccncc1)N1CC[C@@H]2[C@@H](CC1)OCCN2c1cccnc1 | 17.5
Cc1ccc(N2C[C@H]3OCC[C@H]3[C@H](C(=O)NC3CCC3)C2)nn1 | 11.8
Cn1cc(NC(=O)N2CCC(NS(C)(=O)=O)CC2)ccc1=O | 91.5
CCCn1cc(NC(=O)c2ccncc2)ccc1=O | 104
CN(C)c1nc(CNC(=O)Nc2cccc([S+](C)[O-])c2)cs1 (stereo not drawn) | 27.1
NC1CCN(C2CCN(c3ccc(-c4ccco4)cc3)CC2)CC1 | 54.8
Clc1ccc(C2(CNC3=NCCN3)CC2)cc1 | 18.6
Cc1cccc(CN2C[C@@H]3CN(C4CCOCC4)C[C@@H]3C2=O)c1 | 19.7

Structure (SMILES) | Percent Effect [%]
COCCN(C)C(=O)c1nc2c(s1)CCCN2C | 24.6
N#Cc1ccc(OC[C@]23COC[C@H]2CN(c2ncccn2)C3)nc1 | 5.56
O=C(Nc1ccc2c(ccn2CCN2CCOCC2)c1)c1ccncc1 | 25.7
CSc1ccc(C(CN)N2CCc3sccc3C2)cc1 (stereo not drawn) | 71.4
CC/N=c1/c(NC(=O)NCCOC)c(O)oc2ccccc12 | 12.4
CCOc1ccc(CN2CCN(CCOC)[C@@H]3CS(=O)(=O)C[C@@H]32)cc1 | 25
O=C(c1cnccn1)N1C[C@@H]2CC[C@H](C1)N(C(=O)Cc1ccsc1)C2 | 12.3
O=C1[C@H]2CC[C@H](CN(C3CSCCSC3)C2)N1Cc1cscn1 | 11.4
Cc1cccc(CN2C(=O)CC[C@@H]3[C@H]2CCN3Cc2ccc(F)cc2)n1 | 20.6
CC(=O)c1c(C)nn(CC(=O)Nc2ccc(Br)cc2)c1C | 71.3
CCn1ncc(-c2cc(C(F)(F)F)nc(N3CCC(N)CC3)n2)c1C | 15.1
Cc1cccc(C(=O)N2C[C@@H]3OCCN(CCN4CCCC4)[C@@H]3C2)n1 | 16
CCn1cc(C(=O)Nc2cc(C(=O)OC)ccc2C(=O)OC)cn1 | 10.3
COc1ccccc1C(=O)N1CCOC2(CCCN(C(C)=O)C2)C1 (stereo not drawn) | 8
O=C(CCO)N1CCC2(CCc3ccc(-c4ccoc4)cc32)CC1 | 22.4
Cc1nc(-c2ccco2)ccc1C(=O)N1CCn2c(C)nnc2C1 | 25.4
Cn1nc(Cn2ccnc2)c2c1CN(c1ncccn1)C2 | 3.51
O=c1c2cnc(N3CCCC3)nc2ccn1-c1cccc(F)c1 | 13.3
Cc1ncsc1CN1CC[C@H]2OCC[C@@]2(C(=O)N2CCCO2)C1 | 16.8
O=C(c1ccco1)N1CC[C@@H]2O[C@@H](COCCN3CCCC3)CC[C@@H]21 | 4.59
Cc1noc(CNc2c(N3CCCC3)cccc2N2CCCC2)n1 | 6.67
